Source: PubChem
Beta apoptosis = inhibitors of cytokine-induced beta cell apoptosis, primary screen, luminescence. INS-1E cytokine-induced death, ATP luminescence, 48 h; percent of positive-control rescue, neutral wells zero. protection from apoptosis, % (test concentration not listed). hit rate 0.8% among 300,000. AID 435005, 2010;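 active means Every replicate reaches about 75%, or at least half do and their mean reaches it too, limit read from the data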;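 further: 0% = cytokine-treated negative control wells and 100% = positive control rescue; higher means more ATP so stronger rescue from cytokine killing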
Mdm2-MdmX inh = inhibitors of human Mdm2-MdmX association, primary screen, cell-based, luminescence, split luciferase, SaOS-2, uHTS. Protein Mdm4 (Homo sapiens) + E3 ubiquitin-protein ligase Mdm2 (Homo sapiens), …. SaOS-2 split-luciferase Mdm2/MdmX complementation. inhibition, % at 8 µM. hit rate 3% among 330,000;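 active means inhibition of at least 50% at 8 µM in the primary screen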
Target sequence (O15151 whole entry, looked up): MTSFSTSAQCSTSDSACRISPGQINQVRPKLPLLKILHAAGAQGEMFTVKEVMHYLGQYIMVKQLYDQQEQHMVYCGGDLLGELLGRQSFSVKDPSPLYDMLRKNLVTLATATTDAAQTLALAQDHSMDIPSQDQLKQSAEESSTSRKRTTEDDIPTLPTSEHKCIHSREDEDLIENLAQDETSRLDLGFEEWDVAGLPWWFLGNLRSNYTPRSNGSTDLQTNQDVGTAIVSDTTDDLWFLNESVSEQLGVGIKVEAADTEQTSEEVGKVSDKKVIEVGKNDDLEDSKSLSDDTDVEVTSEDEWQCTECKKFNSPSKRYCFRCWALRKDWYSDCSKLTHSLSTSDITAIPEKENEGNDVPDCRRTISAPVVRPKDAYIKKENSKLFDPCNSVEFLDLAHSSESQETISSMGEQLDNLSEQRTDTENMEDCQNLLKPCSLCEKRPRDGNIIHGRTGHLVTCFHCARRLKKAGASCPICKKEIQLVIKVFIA
Target sequence (Q00987 whole entry, looked up): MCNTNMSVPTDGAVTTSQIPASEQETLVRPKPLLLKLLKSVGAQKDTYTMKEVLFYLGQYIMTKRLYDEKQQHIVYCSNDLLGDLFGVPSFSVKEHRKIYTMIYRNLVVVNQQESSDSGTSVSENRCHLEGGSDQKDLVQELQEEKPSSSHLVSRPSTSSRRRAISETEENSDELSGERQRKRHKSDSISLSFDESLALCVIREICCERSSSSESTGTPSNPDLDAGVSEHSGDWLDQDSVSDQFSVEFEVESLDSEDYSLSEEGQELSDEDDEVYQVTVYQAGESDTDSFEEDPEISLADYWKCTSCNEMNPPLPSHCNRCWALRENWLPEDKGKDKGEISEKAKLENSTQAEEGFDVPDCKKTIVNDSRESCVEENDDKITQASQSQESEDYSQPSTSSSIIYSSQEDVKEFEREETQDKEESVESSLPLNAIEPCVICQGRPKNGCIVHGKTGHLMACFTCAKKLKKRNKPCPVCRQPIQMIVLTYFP
MPTP block = mitochondrial permeability transition pore inhibitors, primary screen, biochemical, isolated mouse mitochondria, absorbance. Ca2+ swelling absorbance, 30 min. inhibition, % at 10 µM. hit rate 1.4% among 360,000;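 active means inhibition of 50% or more, scaled per plate between neutral and stimulator controls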;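 further: 0% = DMSO wells given calcium and 100% = 1 mM EGTA wells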
Calb FLC = C. albicans growth inhibition with fluconazole, primary screen, CaCi-2 strain, Alamar Blue fluorescence; C. albicans CaCi-2 (fluconazole-resistant clinical isolate) + fluconazole, 48 h; growth inhibition, % (test concentration not listed); hit rate 0.57% among 300,000;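 active means growth inhibition above about 58% in most replicates, limit read from the data, passing the limit was not always enough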;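 further: all wells also contain fluconazole at 8 µg/ml as a sub-toxic cotreatment; 0% = median of DMSO wells and 100% = median of geldanamycin control wells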
CSC inhib = cancer stem cell viability inhibitors, primary screen, luminescence; hit rate 1.1% among 300,000; cancer stem cell-like cells viability; AID 2717, 2010; inhibition, % at 7.5 µM; in the data active means inhibition above about 75%; tested in HMLE shEcad cells
SKKanGAS inh = S. pyogenes SKKanGAS growth inhibitors in kanamycin, primary screen, streptokinase expression inhibitor project, SKKanGAS strain, BacTiter-Glo luminescence. AID 1662, 2009. hit rate 1.3% among 300,000. inhibition, % at 7.5 µM. 6 h;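 active means mean replicate score, as percent of positive control median, at least 50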;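 further: strain carries kanamycin resistance gene driven by streptokinase promoter and grows in 40 µg/ml kanamycin; loss of luminescence reflects streptokinase promoter inhibition or plain growth inhibition; 0% = median of DMSO wells and 100% = positive control at its reference dose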
* = called active by the depositor. Only some compounds are listed: those with a hit (about 5.4% of all), similar ones and a draw of the others.

`COc1ccc(-n2c(SCC(=O)Nc3nccs3)nnc2-c2ccccc2)cc1` gave Beta apoptosis -2, Mdm2-MdmX inh -18, MPTP block 0, Calb FLC -3, CSC inhib -10 and SKKanGAS inh -2.
CCCOc1ccc(/C(O)=C2/C(=O)C(=O)N(c3ccccn3)C2c2ccc(OC)cc2)cc1C (configuration not stated) was read as Beta apoptosis -3, Mdm2-MdmX inh -13, MPTP block 0, Calb FLC 19, CSC inhib 5 and SKKanGAS inh 50*.
Screening COc1c(O)c(O)c2oc(-c3ccccc3)cc(=O)c2c1OC returned Mdm2-MdmX inh -23, MPTP block 6, Calb FLC 28, CSC inhib -5 and SKKanGAS inh 1.
For CCOC(=O)c1cnn(-c2nc(-c3cccc(F)c3)cs2)c1C(F)(F)F the results were Beta apoptosis -2, Mdm2-MdmX inh -13, MPTP block 4, Calb FLC 4, CSC inhib -11 and SKKanGAS inh 64*.
`Cc1ccc(Cc2cnc(NC(=O)c3cccs3)s2)cc1` gave Beta apoptosis 5, Mdm2-MdmX inh -203, MPTP block -2, Calb FLC 8, CSC inhib -23 and SKKanGAS inh 78*.
Screening COc1ccc(Nc2nc(Cl)nc(NCCO)n2)cc1 returned Beta apoptosis -8, Mdm2-MdmX inh 22, MPTP block 0, Calb FLC -14, CSC inhib -9 and SKKanGAS inh -13.
Screening CC(C)c1nc2sc3ccccc3c(=O)c2c(=O)n1Cc1ccccc1 returned Beta apoptosis 2, Mdm2-MdmX inh 10, MPTP block 4, Calb FLC -1, CSC inhib 77* and SKKanGAS inh 6.
Screening O=C(Cc1ccccc1)NNc1ccc2ccccc2c1 returned Beta apoptosis 3, Mdm2-MdmX inh 28, MPTP block 0, Calb FLC inconclusive, CSC inhib 88* and SKKanGAS inh 20.
Screening O=c1ccc(-c2ccc(S(=O)(=O)NCC3CCN(Cc4cccc(F)c4)CC3)s2)n[nH]1 returned Beta apoptosis 1, Mdm2-MdmX inh -15, MPTP block -1, Calb FLC -5, CSC inhib 11 and SKKanGAS inh -7.
Clc1ccc(-c2csc(Nc3ccccc3)[n+]2Cc2ccco2)c(Cl)c1 was read as MPTP block 5, Calb FLC -16 and SKKanGAS inh 79*.
For COc1cccc(OC)c1C(=O)NCCc1ccccc1 the results were Beta apoptosis 0, Mdm2-MdmX inh 2, MPTP block 0, Calb FLC -13, CSC inhib -19 and SKKanGAS inh 2.
O=C(Nn1cnc2ccccc2c1=O)c1ccccc1F was read as Beta apoptosis -3, Mdm2-MdmX inh 6, MPTP block 0, Calb FLC 13, CSC inhib 15 and SKKanGAS inh -2.
For c1cc(SSc2ccncc2)ccn1 the results were Beta apoptosis -11, Mdm2-MdmX inh 27, MPTP block 0, Calb FLC 3, CSC inhib 16 and SKKanGAS inh 2.
Screening COc1ccc(F)cc1S(=O)(=O)N1CCN(C(=O)c2ccco2)CC1 returned Beta apoptosis -7, Mdm2-MdmX inh -7, MPTP block -1, Calb FLC -5, CSC inhib -5 and SKKanGAS inh 1.
O=C(Nc1cccc(-c2csc(Nc3cccc(C(F)(F)F)c3)n2)c1)c1ccccc1 was read as Beta apoptosis 16, Mdm2-MdmX inh 43, MPTP block 2, Calb FLC 4, CSC inhib 130* and SKKanGAS inh 93*.
CSc1cnc2c(N)nc(N(C)C)nc2n1 was read as Beta apoptosis -1, Mdm2-MdmX inh 24, MPTP block -1, Calb FLC 95*, CSC inhib -4 and SKKanGAS inh -14.
